The test concerns PC9. As to the kind of experiment: area under confluence curve of compound monotherapy; compare to DMSO control AUC of the same experiment (AUC (confluence x time, arbitrary)). How it is done:
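compare to DMSO control AUC of the same experiment; Monotherapy arm of the osimertinib DTP screen: EGFR-mutant NSCLC cells were treated with the test compound alone at a fixed dose (highest dose with <50% inhibition of parental cells, or 1 uM), then switched to drug-free medium at the DTP stage. IncuCyte confluence was tracked and AUC computed in Prism. AUC scale depends on experiment duration, so each row carries the same-experiment DMSO control AUC (monotherapy activity = DMSO AUC minus monotherapy AUC). The monotherapy value is shared between screen formats.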

Setting [1] is: 10 nM, DMSO control AUC in same experiment: 21341.
The mark [2] stands for this setting: 300 nM, DMSO control AUC in same experiment: 31840.
[3] abbreviates: 300 nM, DMSO control AUC in same experiment: 43316.
Setting [4] is: 1000 nM, DMSO control AUC in same experiment: 20567.
[5] abbreviates: 1000 nM, DMSO control AUC in same experiment: 22064.
Setting [6] is: 1000 nM, DMSO control AUC in same experiment: 21594.
[7] abbreviates: 1000 nM, DMSO control AUC in same experiment: 26668.

With `Cn1cc(CNCC2CCN(c3ncc(C(=O)NO)cn3)CC2)c2ccccc21` [Quisinostat], the “area under confluence curve” value under setting [1] stood at 17400; the “area under confluence curve” value (10 nM, DMSO control AUC in same experiment: 27958) was 20800; the “area under confluence curve” value (10 nM, DMSO control AUC in same experiment: 30002) amounted to 29800.

As to `CC(=O)Nc1cccc(-n2c(=O)n(C3CC3)c(=O)c3c(Nc4ccc(I)cc4F)n(C)c(=O)c(C)c32)c1` [Trametinib], the “area under confluence curve” value by setting is: under setting [1], 20400; (10 nM, DMSO control AUC in same experiment: 49189) 49600.

Consider `C=CCn1c(=O)c2cnc(Nc3ccc(N4CCN(C)CC4)cc3)nc2n1-c1cccc(C(C)(C)O)n1`, for which the “area under confluence curve” value is, setting by setting: (100 nM, DMSO control AUC in same experiment: 22064) 21300; (100 nM, DMSO control AUC in same experiment: 30604) 30700.

Regarding `CCN1CCN(Cc2ccc(Nc3ncc(F)c(-c4cc(F)c5nc(C)n(C(C)C)c5c4)n3)nc2)CC1` [Abemaciclib], the “area under confluence curve” value runs as follows: (100 nM, DMSO control AUC in same experiment: 28684) 28400; (100 nM, DMSO control AUC in same experiment: 30578) 29700; (100 nM, DMSO control AUC in same experiment: 88996) 88400.

Take `C/C=C/Cn1cc(-c2cc(OC)c(C(=O)N3CCOCC3)cc2OC)c2cc(C)[nH]c2c1=O`: the “area under confluence curve” value (100 nM, DMSO control AUC in same experiment: 44384) worked out at 44600.

Take `COc1nnc2ccc(N3CCC(c4ccc(OCCN5CCN(C)C(=O)[C@H]5C)cc4)CC3)nn12`: the “area under confluence curve” value is 19200 (300 nM, DMSO control AUC in same experiment: 19076); 20500 (300 nM, DMSO control AUC in same experiment: 21594); 31700 under setting [2]; 39700 (300 nM, DMSO control AUC in same experiment: 44384).

For `CN1CCN(CCOc2cc(OC3CCOCC3)c3c(Nc4c(Cl)ccc5c4OCO5)ncnc3c2)CC1` [Saracatinib], the “area under confluence curve” value amounted to 16000 (300 nM, DMSO control AUC in same experiment: 19507) and 24000 (300 nM, DMSO control AUC in same experiment: 28243).

With `CN(C)CCCOc1ccc(-c2ccc3ncc4c(c3c2)n(C2CCOCC2)c(=O)n4C)cn1`, the “area under confluence curve” value reads like this: (300 nM, DMSO control AUC in same experiment: 22064) 22000; (300 nM, DMSO control AUC in same experiment: 29563) 30100; (300 nM, DMSO control AUC in same experiment: 30604) 30300.

`Cc1c[nH]c2nc(Nc3ccc(N4CCN(C)CC4)c(F)c3)nc(-c3cccc(CC#N)c3)c12`: the “area under confluence curve” value is, setting by setting: (300 nM, DMSO control AUC in same experiment: 28684) 21400; (300 nM, DMSO control AUC in same experiment: 30008) 29700; under setting [3], 33700.

Regarding `NC1(C(=O)N[C@@H](CCO)c2ccc(Cl)cc2)CCN(c2nc[nH]c3nccc2-3)CC1` [Capivasertib], the “area under confluence curve” value runs as follows: (300 nM, DMSO control AUC in same experiment: 30578) 29000; under setting [2], 30700; under setting [3], 42700.

For `Cc1cccc(-c2[nH]c(C(C)(C)C)nc2-c2ccc3nccnc3c2)n1`, the “area under confluence curve” value under setting [4] was 20400 and the “area under confluence curve” value under setting [5] is 21700.

With `Cc1nc(N2CCC3(CC2)CO[C@@H](C)[C@H]3N)c(CO)nc1-c1cccc(Cl)c1Cl`, the “area under confluence curve” value under setting [4] was 20500 and the “area under confluence curve” value (1000 nM, DMSO control AUC in same experiment: 21678) amounted to 22100.

Turning to `COc1cc(CCc2cc(NC(=O)c3ccc(N4CC(C)NC(C)C4)cc3)n[nH]2)cc(OC)c1` (configuration not stated), the “area under confluence curve” value runs as follows: under setting [6], 20200; under setting [7], 28200.

With `Cc1cc2cc(C(=O)c3cnn(-c4cnc(Oc5c(F)cccc5F)cc4C)c3N)[nH]c2cc1NS(C)(=O)=O`, the “area under confluence curve” value under setting [6] amounted to 18400.

Turning to `CCc1cc2c(cc1N1CCC(N3CCOCC3)CC1)C(C)(C)c1[nH]c3cc(C#N)ccc3c1C2=O` [Alectinib], under setting [5], the “area under confluence curve” value is 16200.

With `COc1ccc(CCc2nc3cc(-c4c(C)noc4C)ccc3n2C[C@H](C)N2CCOCC2)cc1Cl`, the “area under confluence curve” value was 28400 under setting [7]; 49000 (1000 nM, DMSO control AUC in same experiment: 48219); 72800 (1000 nM, DMSO control AUC in same experiment: 72888).

For the compound `CCn1nc(C2CCN(C(=O)CCO)CC2)nc1-c1cnc(N)c(-c2nnc(C(C)(C)C)o2)n1`, the “area under confluence curve” value worked out at 28000 (1000 nM, DMSO control AUC in same experiment: 28684) and 43000 (1000 nM, DMSO control AUC in same experiment: 43316).

For the compound `Cc1[nH]nc(C(F)(F)F)c1Cc1sc2c(c1C(=O)N1C[C@](C)(O)CO1)c(=O)n(C)c(=O)n2C(C)C`, under “1000 nM, DMSO control AUC in same experiment: 30578”, the “area under confluence curve” value was 30100.

On to `CS(=O)(=O)N1CCN(Cc2cc3nc(-c4cccc5[nH]ncc45)nc(N4CCOCC4)c3s2)CC1`, for which the “area under confluence curve” value (1000 nM, DMSO control AUC in same experiment: 30580) stood at 24700.

For the compound `Cc1onc(C(=O)N2CCN(C(c3ccc(Cl)cc3)c3ccc(Cl)cc3)CC2)c1[N+](=O)[O-]`, the “area under confluence curve” value (1000 nM, DMSO control AUC in same experiment: 45737) is 46500.

These data come from the supplement of paper PMC9794691.
